In one experiment the target is C6orf105. Briefly: pooled miR-30 sensor sort-seq; sequence = guide strand. To be noted: shRNA.
In the case of TATATTTCCACCTTGCACCATT, the sensor-assay potency score (higher = more potent) was -0.555.
On the same count and under the same terms, then TATCACTCTCTGTCCCTCCTAC, with 0.281; and TCTCCAAGTAGGTAGATGCTGG, with -0.762; and TTCTTTTCAGCACATCATCCAG, with -1.18.
Turning to TTAAATTTAAGTATCACTCTCT, the sensor-assay potency score (higher = more potent) worked out at 1.11.
On the same count and under the same terms, the value for TAAGTATCACTCTCTGTCCCTC was -0.473.
With TTAAGTATCACTCTCTGTCCCT, the sensor-assay potency score (higher = more potent) was 0.33.
TTGCATGATTCAGCCACACGGG: the sensor-assay potency score (higher = more potent) is -0.688.
In turn, TTCAGCACATCATCCAGGCAGG gave a sensor-assay potency score (higher = more potent) of -0.972.
On the same count and under the same terms, the value for TTGTAGAGAAAGAGGATCCAGA was -0.578; that for TCTTTTCAGCACATCATCCAGG was -0.0678.

Another experiment has as its target C6orf118. The experiment is described as above. The note with it: shRNA.
Regarding TTGCTTGGCGAGCACTTCCTTC, the sensor-assay potency score (higher = more potent) was -1.21.
TAGAGGTAGACGTCCTCCCGGT showed a sensor-assay potency score (higher = more potent) of -0.61.
Take TTACACAGGGTCTTCACTCCTG: the sensor-assay potency score (higher = more potent) is 0.491.
Regarding TATGTTTCTCAGATGATTCTGA, the sensor-assay potency score (higher = more potent) came to 0.578.
On the same count and under the same terms, then TTAAGAACTAGTATTGTTGTAA, with 0.558.
Still for that read-out and setting: then TTGTATAGCTTCATGCTCTATG, with 0.444.
Consider TTTTACTAGAGATTAAAGCTGA, for which the sensor-assay potency score (higher = more potent) worked out at 0.127.
For TGAAATTCCAGTATGAACCAAA, the sensor-assay potency score (higher = more potent) is -0.164.
The same measure, in the same setting: then TTCAGGTACCTGAACAGCGGGG, with -1.06.
The same measure, in the same setting: the value for TCTCAGATGATTCTGATCGTTC was -0.778; that for TACACAGGGTCTTCACTCCTGG was -0.203.

The target of a further experiment is C6orf145. Described as above. The note with it: shRNA.
In turn, TGGATTACTAAACATCCCCTGC yielded a sensor-assay potency score (higher = more potent) of -0.823.
Still for that read-out and setting: the value for TTACTAAACATCCCCTGCCTGT was -0.858; that for ATTTTTTAACACCTGATCCAGA was -0.814.
Regarding TCAATAACTATTGTTTCGGTAT, the sensor-assay potency score (higher = more potent) was -0.234.
The same measure, in the same setting: the value for TTATCTAGTCGGCAATGCCTTC was -1.25; that for TATACTGTGGTCAATAACTATT was -1.52.
Turning to TTGACTGGACTTTGAAAGCTGG, the sensor-assay potency score (higher = more potent) was -0.406.
The same measure, in the same setting: the value for TCGTTAGTAGACACTGAGCAGA was -0.734.
TTTACATTAGCAAATGTCGGTC: the sensor-assay potency score (higher = more potent) was -0.665.
Sequence TATTTGCTAAACAAAATCCATT came in with a sensor-assay potency score (higher = more potent) of -1.51.
Consider TATGATCGTCTTCAGCAGCTTC, for which the sensor-assay potency score (higher = more potent) is -1.

In a further experiment the target is C6orf203. Described as above. The note with it: shRNA.
In turn, TAGTTTTTGACTACAGTAGGAT showed a sensor-assay potency score (higher = more potent) of -0.319.
On to TTTCACTTTCAGTCTTCTCTTC, for which the sensor-assay potency score (higher = more potent) is 0.689.
On the same count and under the same terms, the value for TTCAGGACAACATCATACCGAA was -0.635; that for TAGTAGATTTTGTAGACCTTAT was -0.878.
In the case of TTTGTAGAAAGCATCTTCCACT, the sensor-assay potency score (higher = more potent) is -0.297.
Regarding TATTACTTTTGAGTCTTACGGA, the sensor-assay potency score (higher = more potent) is -0.0954.
With TTACTTTTGAGTCTTACGGAAA, the sensor-assay potency score (higher = more potent) is -1.38.

The values are drawn from the OligoGym collection.
Note: reference of the scale not given here.
